Source: PubChem (National Center for Advancing Translational Sciences (NCATS))
NPR1 antag – human Npr1 receptor antagonism; P16066; HEK293 hNpr1 GloSensor cGMP, ANP-stimulated luminescence; Potency, µM (titrated, usually from 46.3 µM), most hits filed as inhibitors; 76,000 tested, 1.6% active; AID 1347048; calls by dose curve; also: nearly all actives have a fitted effect of over 60% in size
Target sequence (P16066 whole entry, looked up): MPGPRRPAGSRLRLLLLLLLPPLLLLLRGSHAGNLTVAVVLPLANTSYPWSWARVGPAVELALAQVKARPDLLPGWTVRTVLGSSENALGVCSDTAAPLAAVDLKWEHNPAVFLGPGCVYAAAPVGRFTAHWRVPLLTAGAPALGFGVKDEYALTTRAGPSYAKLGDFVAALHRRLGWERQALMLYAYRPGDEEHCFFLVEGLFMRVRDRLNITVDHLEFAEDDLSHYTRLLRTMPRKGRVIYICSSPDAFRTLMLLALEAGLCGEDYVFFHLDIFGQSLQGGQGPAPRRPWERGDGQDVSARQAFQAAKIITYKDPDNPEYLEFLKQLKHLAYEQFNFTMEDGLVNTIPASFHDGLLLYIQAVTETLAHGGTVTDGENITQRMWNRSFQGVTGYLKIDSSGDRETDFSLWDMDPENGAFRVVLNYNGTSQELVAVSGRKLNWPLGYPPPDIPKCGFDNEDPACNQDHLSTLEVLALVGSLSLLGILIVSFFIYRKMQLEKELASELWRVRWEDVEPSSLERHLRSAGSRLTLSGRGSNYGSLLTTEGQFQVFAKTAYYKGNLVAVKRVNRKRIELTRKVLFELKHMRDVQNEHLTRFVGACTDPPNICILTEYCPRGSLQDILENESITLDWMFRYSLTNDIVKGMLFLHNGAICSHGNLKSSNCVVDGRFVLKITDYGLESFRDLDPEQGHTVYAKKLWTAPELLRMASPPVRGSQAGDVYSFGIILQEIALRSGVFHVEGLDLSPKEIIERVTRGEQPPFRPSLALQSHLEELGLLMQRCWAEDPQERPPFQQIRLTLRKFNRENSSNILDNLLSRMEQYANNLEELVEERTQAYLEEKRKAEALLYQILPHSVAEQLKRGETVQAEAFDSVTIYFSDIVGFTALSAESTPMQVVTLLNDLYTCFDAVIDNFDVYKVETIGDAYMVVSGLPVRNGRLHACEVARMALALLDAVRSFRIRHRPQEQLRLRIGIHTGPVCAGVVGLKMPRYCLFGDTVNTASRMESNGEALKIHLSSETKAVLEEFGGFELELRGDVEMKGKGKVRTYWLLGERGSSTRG
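Compound pre-incubated 30 min at room temperature on GloSensor-loaded HEK293 cells stably carrying hNpr1 and the pGS-40F cGMP biosensor. Stimulation uses hNppA at 0.1 nM final; luminescence is taken at baseline and 20 min post-agonist.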
GPT2 inhibitor – GPT2 alanine aminotransferase inhibition. Q8TD30. Recombinant GPT2, coupled pyruvate oxidase/HRP Amplex Red fluorescence. Potency, µM (top dose mostly 57.7 µM), most hits filed as inhibitors. 100,000 tested, 0.25% active. AID 1671188; also: nearly all actives have a fitted effect of over 60% in size
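Inhibition is scored from Amplex Red fluorescence generated when pyruvate oxidase and HRP act on pyruvate released by GPT2. Reactions contain 10ng/uL enzyme, 250uM a-KG and 2mM L-alanine and run 30 min at room temperature.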
NIH3T3 tox – cytotoxic compounds in NIH 3T3 cells; NIH 3T3 viability, CellTiter-Glo ATP luminescence, 48-72 h; 94,000 tested, 4.3% active; AID 1345082; Potency, µM (titrated, usually from 96.7 µM), hits mostly inhibitors; also: nearly all actives have a fitted effect of over 55% in size
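Cells were seeded at 400 per well, treated with pin-transferred compound, and kept 48 or 72 hr at 37 °C before CellTiter-Glo addition and luminescence imaging of cellular ATP.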
HEK cytotox – HEK 293 cell cytotoxicity; Potency, µM (doses to about 115 µM), actives largely listed as inhibitors; AID 1345083; HEK 293 viability, ATP luminescence (CellTiter-Glo), 48-72 h; 94,000 tested, 6.6% active; also: nearly all actives have a fitted effect of over 60% in size
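Luminescence from cellular ATP, measured with CellTiter-Glo, indicates HEK 293 viability. Cells plated at 250 cells/well are treated with compound for 48 or 72 hr at 37 degree Celsius before reagent addition.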
Luciferase inh – Photinus pyralis luciferase inhibition | Potency, µM (top dose mostly 115 µM), most hits filed as inhibitors | AID 1347043 | purified P. pyralis luciferase, luminescence, biochemical | P08659 | 76,000 tested, 2.5% active; also: nearly all actives have a fitted effect of over 65% in size
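Purified P. pyralis luciferase (10nM final) in 50mM Tris acetate pH 7.5, 10mM Mg acetate, 0.01% Tween-20, 0.05% BSA with 10uM D-luciferin and 10uM ATP. Compounds titrated qHTS. Luminescence imaged on CCD.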
Numbers stand for hits; 0 = inactive; ? = inconclusive; - = no result given. In the library only some 10% were active in any assay of this set; here they are far more common. Unless noted, calls follow the shape of the dose curve; as a rule, active = well fitted curve in the direction sought with a large enough effect; inconclusive = small, poorly fitted or top-dose-only effect, or another doubt; inactive = no such curve, though single readings can be large; an effect the other way counts as inactive or inconclusive.

SMILES | NPR1 antag | GPT2 inhibitor | NIH3T3 tox | HEK cytotox | Luciferase inh
COc1cc2c(cc1OC1CCCC1)NC(=O)C21CCN(c2cc(NC3CC3)ncn2)CC1 | 0 | 0 | ? | ? | 0
COc1cc2c(cc1OCc1ccccc1)N(C(=O)C1CCC(C)CC1)CC21CCN(C)CC1 (centres undefined) | 0 | 0 | 20µM | 28µM | 0
CC(C)NC(=O)NC[C@H]1C[C@@H]2CCN1C[C@@H]2CN(C)Cc1ccccc1 | 0 | 0 | 0 | 0 | 0
O=c1c(-c2cccs2)ccc2n1C[C@H]1C[C@@H]2CN(C2CCOCC2)C1 | 0 | 0 | 0 | 0 | 0
O=C(c1ccncc1)N1CC2CCC(C1)N2Cc1cccc(Cl)c1 | - | 0 | 0 | 0 | -
Cc1nc(-c2ccc(N(C)C)cc2)cc([C@H]2CN3CC[C@H]2C[C@@H]3CNC(=O)c2ccccc2)n1 | 0 | 0 | 45µM | ? | 0
COc1ccc(OC)c(S(=O)(=O)NC[C@H]2C[C@@H]3CCN2C[C@@H]3c2cc(-c3ccc(F)cc3)nn2C)c1 | 0 | 0 | ? | 28µM | 0
CSc1cccc(NC(=O)NC[C@H]2C[C@@H]3CCN2C[C@@H]3CN2CCN(c3ccccc3)CC2)c1 | 0 | 0 | 20µM | 22µM | 0
O=C(c1ccccc1)N1C[C@@H]2C[C@H](C1)c1c(/C=C/c3ccc(Cl)cc3)ccc(=O)n1C2 | 0 | 0 | ? | 89µM | 0
CC[C@H]1CN2CC[C@H]1C[C@@H]2CNC(=O)Nc1ccc(C(C)(C)C)cc1 | 0 | 0 | ? | 71µM | 0
Oc1ccc2c(c1)C13CCCC[C@H]1[C@@H](C2)N(CC1CCC1)CC3 | - | 0 | - | - | -
COc1cc2c(cc1OCC1CC1)NC(=O)C21CCN(c2ccnc(C)n2)CC1 | 0 | 0 | ? | 79µM | 0
CSc1cccc(NC(=O)NC[C@H]2C[C@@H]3CCN2C[C@@H]3CN(C)Cc2ccccc2)c1 | 0 | 0 | 22µM | 28µM | 0
CCc1cnc(N2CCC3(CC2)C(=O)Nc2cc(OCC4CC4)c(OC)cc23)nc1 | 0 | 0 | 100µM | 112µM | 0
CN1CCN(C(=O)Cc2c[nH]c3ncc(-c4ccsc4)cc23)CC1 | 0 | 0 | 89µM | 0 | ?
CNC1CCc2cc(OC)c(OC)cc21 (centres undefined) | - | 0 | 0 | 0 | -
O=C1N(c2ccccn2)C[C@H]2CN(Cc3ccc(F)cc3)CCN12 | 0 | 0 | 0 | 0 | 25µM
Cc1nc(-c2ccccc2Br)cc([C@H]2CN3CC[C@H]2C[C@@H]3CNC(=O)c2ccc(N(C)C)cc2)n1 | 0 | 0 | ? | 28µM | 0
COc1cc2c(cc1OC1CCCC1)NC(=O)C21CCN(Cc2cccc(O)c2)CC1 | 0 | 0 | 25µM | 89µM | 0
COc1cc2c(cc1OC1CCCC1)NC(=O)C21CCN(Cc2ccncc2)CC1 | 0 | 0 | ? | ? | 0
COc1cc2c(cc1Oc1ccccc1)NC(=O)C21CCN(C(=O)c2cnccn2)CC1 | 0 | 0 | 0 | ? | 0
Cc1nc(-c2cccs2)cc([C@H]2CN3CC[C@H]2C[C@@H]3CNC(=O)c2ccccc2)n1 | 0 | 0 | ? | ? | 0
CN(CCc1ccccn1)C[C@H]1CN2CC[C@H]1C[C@@H]2CNC(=O)Nc1ccccc1 | 0 | 0 | 0 | 0 | 0
Cc1cc(CN2CCCC3(C2)NC(=O)c2ccccc2O3)no1 (centres undefined) | 0 | 0 | 0 | 0 | 0
O=C1N(c2ccccn2)C[C@H]2CN(Cc3ccccc3)CCN12 | 0 | 0 | 0 | 0 | 20µM
SMILES | NPR1 antag | GPT2 inhibitor | NIH3T3 tox | HEK cytotox | Luciferase inh
Cc1nc(-c2ccco2)cc([C@H]2CN3CC[C@H]2C[C@@H]3CNC(=O)C2CCCCC2)n1 | ? | 0 | ? | ? | 0
c1ccc2c(CC3CN4CCCC4CN3)c[nH]c2c1 (centres undefined) | - | 0 | 0 | 0 | -
CC(C)CCN1CCC2CC(=O)NCCC2C1 (centres undefined) | - | 0 | 0 | 0 | -
O=C(O)c1cn(Cc2ccccc2F)nn1 | 0 | 0 | 0 | 0 | 0
CC[C@H]1C2CC3[C@@H]4N(C)c5ccccc5[C@]45C[C@@H]([C@H]2[C@H]5O)N3[C@@H]1O | - | 0 | - | - | -
Cc1nc(-c2cccs2)cc([C@H]2CN3CC[C@H]2C[C@@H]3CNC(=O)c2ccc3c(c2)OCO3)n1 | 0 | 0 | 40µM | ? | 0
